The entries come from a sample that favours hits as a whole.
VACV mCherry inh: vaccinia inhibition (mCherry reporter); Vaccinia virus mCherry reporter infection, fluorescence; Potency, µM (highest dose often 36.5 µM), hits mostly inhibitors; 310,000 compounds, 0.63% hits; AID 720579; calls by dose curve; tested in A549 cells; note: nearly all actives have a fitted effect of over 35% in size
MARV entry inh: blocks Marburg virus binding to or entry into cells | 300,000 compounds, 1.8% hits | Potency, µM (highest dose often 37.8 µM), hits mostly inhibitors | Marburg virus pseudotyped entry inhibition, cell reporter; calls by dose curve; tested in HEK293 cells
Vaccinia Venus: vaccinia inhibition (Venus reporter); Vaccinia virus Venus reporter expression, fluorescence; Potency, µM (titrated, usually from 36.5 µM), actives largely listed as inhibitors; 330,000 compounds, 0.46% hits; AID 720580; calls by dose curve; tested in A549 cells; note: nearly all actives have a fitted effect of over 30% in size
Shiga inhibitor: Shiga toxin inhibition. inhibition, % at 38.7 µM. Vero cells, Shiga toxin protein synthesis inhibition reporter. 290,000 compounds, 9.2% hits; in the data active = inhibition mostly above about 28%, no sharp cut-off; inactive = mostly below about 43%
Cycloheximide cs: affects cycloheximide protein synthesis inhibition readout, counter-screen | cell reporter, cycloheximide protein synthesis inhibition counterscreen | max response, % | 300,000 compounds, 12% hits | AID 2314; in the data active = max response mostly above about 13%, no sharp cut-off; inactive = mostly below about 14%; note: read at 38.3 µM for the half of the compounds with a filed dose
Lassa entry inh: blocks Lassa virus binding to or entry into cells; Potency, µM (doses to about 37.9 µM), most hits filed as inhibitors; Lassa virus pseudotype entry inhibition, cell reporter; 300,000 compounds, 1.2% hits; calls by dose curve; tested in HEK293 cells; note: nearly all actives have a fitted effect of over 50% in size
Numbers stand for hits; . = inactive; ? = inconclusive; / = no result shown; + = active, no number; [ ] = another dose, or the depositor's remark.

SMILES	VACV mCherry inh	MARV entry inh	Vaccinia Venus	Shiga inhibitor	Cycloheximide cs	Lassa entry inh
CCCCN(Cc1ccco1)C(=O)c1cc2c(=O)[nH]c3ccc(C)cc3c2s1	?	/	?	.	.	/
CCN(CC)S(=O)(=O)c1ccc2c(c1)N(CC(=O)Nc1ccc(OC)cc1)C(=O)CS2	.	.	.	/	/	/
Cc1cccc(C(=O)N2CCCC(c3nc(-c4ccc(C)o4)no3)C2)c1 (stereo not drawn)	.	?	.	113	42	.
COc1ccc(OCCC(=O)NC2=NCCS2)cc1	/	.	/	.	26.6	.
COc1ccc(C(=O)OCc2csc(C)n2)c(O)c1	.	.	.	61	42	.
COc1cccc(NC(=O)Cc2ccccc2)c1	.	.	.	.	.	/
O=C(NC1=NCCS1)c1ccc(Cl)c(Cl)c1	.	?	.	68	48	?
CCOC(=O)c1c(NC2OC(=O)c3c2ccc(OC)c3OC)sc(C(=O)OC(C)(C)C)c1C (stereo not drawn)	.	.	?	+	31.4	.
CC(C)c1ccc(S(=O)(=O)c2nnn3c2nc(NCc2cccs2)c2sccc23)cc1	.	/	.	/	/	?
C=CC[C@@H]1C=CC(ON=CC[C@@H]2C=C[C@@H](OC(C)=O)[C@@H](COC(C)=O)O2)[C@H](CO)O1 (stereo partly drawn)	/	.	/	/	/	/
CCn1c(SCC(=O)c2ccccc2)nnc1-c1cccs1	/	.	/	77	66	?
CC1CCCC(C)N1C(=O)c1ccc2c(c1)S(=O)(=O)c1ccccc1C2=O (stereo not drawn)	.	.	.	.	.	?
CC(C)COc1ccc(C(=O)N2CCCCC2CCN2CCOCC2)cc1 (stereo not drawn)	.	.	.	/	/	.
COc1cccc(/C=N/NC(=O)c2ccc(=O)n(C)c2)c1O	.	?	.	.	.	?
CCC1CN(CCNC(=O)c2ccc3c(c2)OCCO3)Cc2cc(OC)ccc2O1 (stereo not drawn)	.	/	.	/	/	/
COc1ccc(/C=C/C(=O)c2ccc(Cl)s2)cc1O	/	.	/	.	24.0	.
COc1ccccc1OCC(O)Cn1nc(C)cc1C (stereo not drawn)	.	.	.	104	54	.
COc1ccc(C(=O)Nn2c(SCC(=O)NCc3ccccc3)nc3ccccc3c2=O)cc1	/	?	/	.	50.8	?
CC1(C)CCC2=C(O1)c1ccccc1C(=O)C2=O	?	13µM	?	/	/	/
C#CCSc1nnc(-c2ccc(C)cc2)o1	10µM	?	?	73.2	39.2	?
Cc1cccc2nc(-c3ccco3)c(Nc3ccccc3)n12	/	/	/	.	.	/
O=C(O)c1ccc(N/N=C/c2cn(Cc3ccccc3F)c3ccccc23)cc1	?	/	.[7.34 µM]	.	67	/
COc1ccccc1NC1=C(Cl)C(=O)N(C2CCCCC2)C1=O	.	?	.	.	.	.
Nc1nnc(SCc2ccccc2F)s1	/	/	/	.	.	/
O=C([C@@H]1C[C@@H](Sc2nc3ccccc3[nH]2)CN1Cc1ccc(C(F)(F)F)cc1)N1CCN(c2ccccc2F)CC1	.	/	.	/	/	/
SMILES	VACV mCherry inh	MARV entry inh	Vaccinia Venus	Shiga inhibitor	Cycloheximide cs	Lassa entry inh
Cc1ccc(-c2noc(C3CCCN(C(=O)c4ccc(C(C)(C)C)cc4)C3)n2)o1 (stereo not drawn)	.	.	.	.	.	/
O=C(c1ccc(-n2cccn2)cc1)N1CCc2ccccc2C1	.	.	.	.	24	.
Cc1nc(NCc2ccccc2)sc1C(=O)Nc1ccccc1	.	.	.	50	26	.
C#CCn1cccc(C(=O)Nc2ccc(OC)cc2)c1=O	/	/	/	46	18	/
N=c1n(Cc2ccccc2)c2ccccc2n1CC(O)COc1ccccc1 (stereo not drawn)	/	3.66µM	/	.	.	?
NC(=S)N/N=C1\CC(c2ccc3c(c2)OCCO3)Oc2ccc(F)cc21 (stereo not drawn)	11µM	?	?	.	.	?
CC1=NN(C(N)=S)C(=O)C1N=Nc1ccccc1C (stereo not drawn)	.	?	.	.	.	.
COc1ccc(-n2cnc3cc(NC(=O)c4ccco4)ccc32)cc1	/	.	/	.	.	.
O=C(OCC1OC(OC(=O)c2cc(O)c(O)c(OC(=O)c3cc(O)c(O)c(O)c3)c2)[C@@H](OC(=O)c2cc(O)c(O)c(OC(=O)c3cc(O)c(O)c(O)c3)c2)C(OC(=O)c2cc(O)c(O)c(OC(=O)c3cc(O)c(O)c(O)c3)c2)C1OC(=O)c1cc(O)c(O)c(OC(=O)c2cc(O)c(O)c(O)c2)c1)c1cc(O)c(O)c(OC(=O)c2cc(O)c(O)c(O)c2)c1 (stereo partly drawn)	/	0.35µM	/	/	/	11µM
O=C(NC1CCCCC1)N1CCC(c2nc(-c3ccc(S(=O)(=O)N4CCCC4)cc3)no2)CC1	.	.	.	.	.	10µM
Cc1nc2ccc(NC(=O)c3cncc(Br)c3)cc2s1	/	/	/	101.7	31.7	/
CCn1c(=O)c2sccc2n2c(CCC(=O)Nc3ccc(OC)cc3OC)nnc12	.	.	.	/	/	.
Oc1cccc(/C=C/c2ccc3cccc(O)c3n2)c1	?	?	.	128	37	?
CC(=O)Nc1ccc(N=Cc2ccc(OCc3ccccc3)cc2)cc1	.	?	.	68	35	.
Cc1oc(-c2ccc(C(=O)NCCc3ccc(Cl)cc3)cc2)nc1CSc1ccccc1	.	/	.	/	/	.
CN(c1ccccc1)S(=O)(=O)c1ccc(C(=O)Nc2ccncc2)cc1	.	.	.	/	/	.
O=c1c2[nH]c3ccccc3c2nc2n1CCCS2	.	.	.	73.8	38.2	?
COc1cccc(-c2nc(SCC(=O)N3CCc4ccccc43)c3c(=O)n(C)c(=O)n(C)c3n2)c1	.	/	.	/	/	.
CN(C(=O)C1CCC(=O)N(Cc2cccc(F)c2)C1)C1CCCCC1 (stereo not drawn)	.	.	.	121	87	.
CC(C)Cc1nnc(NC(=O)CCC(=O)NC2CCCC2)s1	/	/	/	.	.	/
COc1cc(Cl)c(C)cc1NC(=O)CC1Oc2ccccc2NC1=O (stereo not drawn)	.	?	.	/	/	/
CN1CCN(c2nc3c(S(=O)(=O)c4ccc(Br)cc4)nnn3c3ccsc23)CC1	?	/	?	/	/	.
Nc1ccc2nc(SCC(=O)Nc3ccc(N4CCOCC4)c(Cl)c3)sc2c1	?	?	.	.	20.8	.
COc1ccc(NC2=NCCC2)cc1	/	?	.	.	.	.
COc1cc(NC(=O)c2cc3nc(C)cc(C)n3n2)c(OC)cc1Cl	/	.	.	62	53	?
O=C(Cc1ccc2c(c1)CCCC2)Nc1ccc2ccccc2c1	.	.	.	+	43	?
CNCCc1ccc(O)c(O)c1	.	?	.	/	/	?
